This note sets out measurements from PubChem BioAssay.

Assay [1] has as its system Plasmodium falciparum Sir2 (PF13_0152, Sir2A). In words: pfSir2 binders on small-molecule microarrays, primary screen, biochemical, small-molecule microarray, 635 nm fluorescence (AID 1098).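 Note: score merges spot fluorescence intensity with its signal-to-noise ratio.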 As to conditions: small-molecule microarray binding, fluorescence 635 nm; higher = more signal.
Assay [2] in a line: small-molecule microarray binders of probe aDKK1, primary screen, biochemical, biotinylated probe, 635/667 nm fluorescence (AID 1099).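 Note: score merges 667nm spot fluorescence with signal to noise across triplicate slides.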 As to conditions: higher = more signal.
The nature of assay [3]: small-molecule microarray binders of probe aCHRDL2, primary screen, biochemical, biotinylated probe, 635/667 nm fluorescence (AID 1100). Conditions: higher = more signal.
Assay [4] in a line: splicing luciferase reporter signal modulators, primary screen, spliceosome inhibition project, cell-based, HEK293, splice +/- reporter (AID 1101).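 Note: HEK293 cells carrying a splicing-competent luciferase reporter gene; test concentration not given here.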 Conditions: luminescence, 24 h, higher = more signal, called active from +8 up or from −8 down. On the technique in general: A reporter such as luciferase makes a cellular process visible.
Assay [5] concerns the target Fibroblast growth factor 10 (Homo sapiens) (UniProt O15520). In words: FGF10 binders on small-molecule microarrays, primary screen, biochemical, small-molecule microarray, 635 nm fluorescence (AID 1102). As to conditions: FGF10 binding, fluorescence 635 nm, higher = more signal.
Assay [6] deals with glycogen synthase kinase-3 (GSK3A per assay name; protocol says GSK3B). Put plainly: GSK3 binders on small-molecule microarrays, primary screen, biochemical, small-molecule microarray, 635 nm fluorescence, GSK3A (AID 1103). Note: the record names both GSK3A and GSK3B. Conditions: small-molecule microarray binding, fluorescence 635 nm; higher = more signal.
Assay [7] concerns the target Epidermal growth factor receptor (Homo sapiens) (UniProt P00533). Put plainly: EGFR binders on small-molecule microarrays, primary screen, biochemical, small-molecule microarray, 635 nm fluorescence (AID 1104).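 Note: score merges 667 nm emission intensity with spot signal to noise over triplicate slides.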 Conditions: EGFR binding, higher = more signal.
Assay [8] has as its target Follistatin-related protein 3 (Homo sapiens) (UniProt O95633). In words: FSTL3 binders on small-molecule microarrays, primary screen, biochemical, small-molecule microarray, 635 nm fluorescence (AID 1105).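 Note: score merges emission near 667 nm and signal to noise per printed spot across three slides.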 Conditions: FSTL3 binding, higher = more signal.
In assay [9] the target is Dickkopf-related protein 1 (Homo sapiens) (UniProt O94907). Put plainly: DKK1 binders on small-molecule microarrays, primary screen, biochemical, small-molecule microarray, 635 nm fluorescence scan (AID 1106).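 Note: score merges emission near 667 nm with signal to noise over three replicate slides.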 Conditions: DKK1 binding, higher = more signal.
Dickkopf-related protein 1 (Homo sapiens), sequence (O94907 whole entry, looked up): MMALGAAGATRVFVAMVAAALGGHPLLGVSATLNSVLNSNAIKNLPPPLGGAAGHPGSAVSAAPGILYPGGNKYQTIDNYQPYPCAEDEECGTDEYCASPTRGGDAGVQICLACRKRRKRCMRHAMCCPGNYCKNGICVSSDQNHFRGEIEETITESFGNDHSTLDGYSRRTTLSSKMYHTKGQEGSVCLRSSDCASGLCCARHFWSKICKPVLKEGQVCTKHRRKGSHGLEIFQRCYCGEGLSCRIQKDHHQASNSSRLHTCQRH
Assay [10] concerns Inhibin beta A chain (activin A). Put plainly: INHBA (activin A) binders on microarrays, primary screen, biochemical, small-molecule microarray, 635 nm fluorescence scan (AID 1107).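 Note: mouse activin A protein probed at 4.33 µg/mL on printed slides; score merges bound-protein fluorescence near 667 nm with spot signal-to-noise.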 Conditions: small-molecule microarray binding, higher = more signal.
The subject of assay [11] is Human papillomavirus type 1a protein E7 (residues 44-93). In words: HPV1a E7 fragment binders on microarrays, primary screen, biochemical, small-molecule microarray, residues 44-93, 635 nm fluorescence (AID 1108).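 Note: E7 fragment applied at 1 µg/mL in TBST for 1 h at 4 C; score combines spot fluorescence with its signal to noise ratio.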 As to conditions: small-molecule microarray binding, fluorescence 635 nm; higher = more signal.
A short description of assay [12]: modulators of HCV replicon luciferase signal, primary screen, HCV replication inhibitor project, Huh7 cells, luciferase reporter (AID 1109).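 Note: huh7 hepatoma cells harbouring a luciferase neomycin HCV replicon reporter; luciferase luminescence as measure of HCV replicon replication; test concentration not given here.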 As to conditions: 48 h, higher = more signal. (In general: A replicon is a self-replicating genome or part of one, used to study replication in cells.)
The target of assay [13] is Left-right determination factor 2 (Homo sapiens) (UniProt O00292). In words: LEFTY2 binders on small-molecule microarrays, primary screen, biochemical, small-molecule microarray, 635 nm fluorescence scan (AID 1110). As to conditions: LEFTY2 binding, higher = more signal.
Left-right determination factor 2 (Homo sapiens), sequence (O00292 whole entry, looked up): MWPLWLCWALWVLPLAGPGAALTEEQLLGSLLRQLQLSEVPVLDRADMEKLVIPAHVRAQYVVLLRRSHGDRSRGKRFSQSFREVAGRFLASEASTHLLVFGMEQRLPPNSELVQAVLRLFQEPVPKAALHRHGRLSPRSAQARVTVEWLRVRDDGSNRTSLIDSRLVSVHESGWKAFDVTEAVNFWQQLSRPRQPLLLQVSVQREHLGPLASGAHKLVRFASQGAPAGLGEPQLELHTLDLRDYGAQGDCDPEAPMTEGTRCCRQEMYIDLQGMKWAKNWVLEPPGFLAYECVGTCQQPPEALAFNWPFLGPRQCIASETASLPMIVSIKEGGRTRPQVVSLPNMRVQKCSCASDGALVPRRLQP
Assay [14] concerns the target Calmodulin-1 (Homo sapiens) (UniProt P0DP23). In words: CALM1 binders on microarrays, EGTA buffer, profiling panel, biochemical, small-molecule microarray, Cy5-labelled CALM1 (AID 1111).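 Note: labelled calmodulin applied in Tris saline Tween buffer holding calcium plus EGTA and DTT.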 As to conditions: Cy5-CALM1 binding fluorescence, higher = more signal.
For assay [15] the target is unchanged. In words: calcium-bound CALM1 binders on microarrays, profiling panel, artefact control for SMM control-protein annotation, biochemical, small-molecule microarray, Cy5-labelled CALM1, plus calcium (AID 1112).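 Note: score merges spot fluorescence with signal to noise from triplicate slides.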 As to conditions: Cy5-CALM1 binding fluorescence, higher = more signal.
Assay [16] is described as follows: small-molecule microarray binders of probe aWnt5a, primary screen, biochemical, biotinylated probe, 635/667 nm fluorescence (AID 1113).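 Note: score merges 667 nm fluorescence intensity with signal-to-noise per printed feature.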 Conditions: higher = more signal.
The nature of assay [17]: small-molecule microarray binders of probe aShh, primary screen, biochemical, biotinylated probe, 635/667 nm fluorescence (AID 1114).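 Note: probe is biotin-labelled aShh protein from a stem cell growth factor screen; measures binding of labelled protein to compounds printed on the slide; score merges feature fluorescence at 667 nm with signal-to-noise.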 As to conditions: higher = more signal.
Assay [18] is described as follows: small-molecule microarray binders of probe aNog, primary screen, biochemical, biotinylated probe, 635/667 nm fluorescence (AID 1115).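 Note: probe is biotinylated aNog protein used at 0.15 µg/mL for 1 h at 4 C; z-score combines 667 nm fluorescence of each spot with its signal to noise.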 As to conditions: higher = more signal.
Assay [19] has as its target Torsin-1A-interacting protein 1 (Homo sapiens) (UniProt Q5JTV8). Put plainly: LAP1 binders from COS7 cell lysate, primary screen, small-molecule microarray, 635/667 nm fluorescence (AID 1116). Conditions: COS7-hLAP1 lysate binding, 635 nm fluorescence, higher = more signal.
For assay [20], the target named is Alpha-bungarotoxin (Bungarus multicinctus) (UniProt P60615). In words: alpha-bungarotoxin binders on microarray, profiling panel, artefact control for SMM control protein annotation, biochemical, small-molecule microarray, Alexa647 label, 635/667 nm fluorescence (AID 1117). As to conditions: alpha-BTX-A647 binding fluorescence, higher = more signal.
Alpha-bungarotoxin (Bungarus multicinctus), sequence (P60615 whole entry, looked up): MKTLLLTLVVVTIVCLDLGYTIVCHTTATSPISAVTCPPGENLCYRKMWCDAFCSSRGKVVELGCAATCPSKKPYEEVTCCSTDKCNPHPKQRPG

Each structure is given as a SMILES string. Calls of active or inactive are those of the source.

Follistatin-related protein 3 (Homo sapiens), sequence (O95633 whole entry, looked up): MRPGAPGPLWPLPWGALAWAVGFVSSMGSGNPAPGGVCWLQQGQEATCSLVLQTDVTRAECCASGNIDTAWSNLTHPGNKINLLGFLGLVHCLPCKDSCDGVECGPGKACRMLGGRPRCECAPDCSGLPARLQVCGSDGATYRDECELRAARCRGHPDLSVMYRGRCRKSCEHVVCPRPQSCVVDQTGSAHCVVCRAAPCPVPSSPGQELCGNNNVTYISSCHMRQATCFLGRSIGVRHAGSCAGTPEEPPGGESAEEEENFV
Epidermal growth factor receptor (Homo sapiens), sequence (P00533 whole entry, looked up): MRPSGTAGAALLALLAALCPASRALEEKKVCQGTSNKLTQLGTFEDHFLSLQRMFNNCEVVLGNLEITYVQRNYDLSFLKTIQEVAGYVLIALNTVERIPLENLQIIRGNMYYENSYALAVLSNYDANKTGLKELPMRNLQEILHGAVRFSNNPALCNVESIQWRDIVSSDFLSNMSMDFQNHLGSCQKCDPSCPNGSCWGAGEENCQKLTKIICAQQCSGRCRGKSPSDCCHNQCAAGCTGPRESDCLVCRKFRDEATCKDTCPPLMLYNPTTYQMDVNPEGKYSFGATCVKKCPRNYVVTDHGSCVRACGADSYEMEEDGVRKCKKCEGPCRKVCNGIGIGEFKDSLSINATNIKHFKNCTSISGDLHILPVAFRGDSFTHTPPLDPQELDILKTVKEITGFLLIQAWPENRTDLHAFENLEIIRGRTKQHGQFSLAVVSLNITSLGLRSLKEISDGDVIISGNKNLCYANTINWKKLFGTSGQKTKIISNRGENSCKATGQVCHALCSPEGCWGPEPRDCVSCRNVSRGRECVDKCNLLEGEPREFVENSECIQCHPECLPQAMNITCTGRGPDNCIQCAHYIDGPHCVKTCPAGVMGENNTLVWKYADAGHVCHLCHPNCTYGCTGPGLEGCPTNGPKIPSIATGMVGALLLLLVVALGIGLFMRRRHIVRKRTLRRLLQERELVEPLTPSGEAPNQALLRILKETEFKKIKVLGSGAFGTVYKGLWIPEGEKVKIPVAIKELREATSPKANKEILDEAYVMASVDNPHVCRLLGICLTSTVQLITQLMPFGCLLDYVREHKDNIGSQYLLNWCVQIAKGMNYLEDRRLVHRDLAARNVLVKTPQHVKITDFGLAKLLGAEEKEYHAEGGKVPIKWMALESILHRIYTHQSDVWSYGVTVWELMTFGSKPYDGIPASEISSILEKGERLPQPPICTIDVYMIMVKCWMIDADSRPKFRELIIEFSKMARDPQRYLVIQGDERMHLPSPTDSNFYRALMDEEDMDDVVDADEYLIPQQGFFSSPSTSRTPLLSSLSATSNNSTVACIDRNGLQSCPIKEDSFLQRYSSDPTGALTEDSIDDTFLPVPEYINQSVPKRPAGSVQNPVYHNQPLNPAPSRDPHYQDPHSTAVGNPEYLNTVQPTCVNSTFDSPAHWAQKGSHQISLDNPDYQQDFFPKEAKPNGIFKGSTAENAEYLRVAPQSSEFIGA
Torsin-1A-interacting protein 1 (Homo sapiens), sequence (Q5JTV8 whole entry, looked up): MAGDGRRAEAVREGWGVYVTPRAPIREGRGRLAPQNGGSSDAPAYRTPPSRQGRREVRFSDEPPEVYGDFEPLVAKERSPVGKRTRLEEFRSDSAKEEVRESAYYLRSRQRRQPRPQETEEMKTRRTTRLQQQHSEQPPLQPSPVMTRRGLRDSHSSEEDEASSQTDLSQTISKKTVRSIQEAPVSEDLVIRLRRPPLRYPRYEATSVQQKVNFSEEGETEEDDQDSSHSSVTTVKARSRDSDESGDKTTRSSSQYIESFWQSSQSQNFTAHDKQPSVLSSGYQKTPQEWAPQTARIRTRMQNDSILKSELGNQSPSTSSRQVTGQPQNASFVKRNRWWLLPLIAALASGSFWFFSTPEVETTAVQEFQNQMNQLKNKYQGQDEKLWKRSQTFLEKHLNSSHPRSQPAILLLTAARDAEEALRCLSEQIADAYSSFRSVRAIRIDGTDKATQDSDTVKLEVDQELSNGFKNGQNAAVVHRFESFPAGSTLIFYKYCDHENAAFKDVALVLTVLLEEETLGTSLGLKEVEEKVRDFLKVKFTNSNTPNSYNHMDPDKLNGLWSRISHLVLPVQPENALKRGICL
Fibroblast growth factor 10 (Homo sapiens), sequence (O15520 whole entry, looked up): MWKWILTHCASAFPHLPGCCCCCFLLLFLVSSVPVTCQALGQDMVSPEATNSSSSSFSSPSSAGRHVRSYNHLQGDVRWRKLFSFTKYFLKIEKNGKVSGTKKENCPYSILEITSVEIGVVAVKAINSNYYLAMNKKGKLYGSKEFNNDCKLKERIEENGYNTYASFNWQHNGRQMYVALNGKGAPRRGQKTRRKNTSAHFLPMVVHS

As for `O=C1[C@H]2[C@H]3[C@H](O)[C@H](O)CC(=NOC[C@@H](O)COCc4ccco4)[C@@H]3CC[C@H]2C(=O)N1c1cccc(Oc2ccccc2)c1`, the composite z-score in assay [1] is -0.042; in assay [2] it was -0.334; in [3] it was -0.885; in [5] it was -0.25; in assay [6], -0.91; in assay [7] it was -0.094. Besides, the composite z-score in [8] was -0.213; in assay [9], 0.461; in assay [10], 0.831; in assay [11] it was -0.645; in assay [13] it was 0.103; in assay [14], 0.0705. Further, the composite z-score in [15] is -0.511; in [16], -0.0758; in assay [17], -0.289; in [18] it was -0.29; in [19] it was -0.0841; in [20] it was 0.534. Moreover, the values for the z-score in assay [4] and in assay [12] were -0.33 (inactive) and -0.739, respectively.

In the case of `CCCNC(=O)OC[C@H]1O[C@H](CCON=C[C@@H](NS(=O)(=O)c2ccc(C)cc2)[C@H](C)C=CCC(=O)OC)C=C[C@@H]1Oc1ccc(OC)cc1`, the composite z-score is -0.289 in [1]; -0.0175 in assay [2]; 0.0838 in assay [3]; -0.0511 in assay [5]; -0.54 in assay [6]; -0.147 in [7]. The composite z-score in [8] is -0.293; in [9] it was -0.0968; in assay [10], 0.32; in [11] it was 0.186; in assay [13] it was 0.65; in [14], -1.21. Moreover, the composite z-score in assay [15] was -1; in assay [16] it was -0.117; in assay [17], -0.138; in [18], -0.0312; in [19], 0.247; in assay [20] it was 0.0462. Further, the z-score in [4] was -0.362 (inactive); in assay [12], -1.65.

Turning to `COCCNC(=O)OCC1CCCC2(CC(OC(=O)NCc3cccc4ccccc34)CC(CCC(=O)N[C@@H](C)C(=O)OC)O2)O1` (stereo not given in full), the composite z-score in assay [1] was 0.798; in assay [2] it was -0.252; in assay [3], -0.589; in assay [5], 1.06; in assay [6] it was 1.22; in assay [7] it was 0.709. The composite z-score is 0.781 in assay [8]; 0.735 in assay [9]; -0.0341 in assay [10]; 1.35 in assay [11]; 0.781 in [13]; 0.171 in assay [14]. In addition, the composite z-score in [15] is -0.62; in assay [16], -0.144; in [17] it was -0.0006; in [18] it was -0.256; in assay [19], 0.002; in [20], 0.801. Besides, the z-score in [4] is -0.674 (inactive); in assay [12] it was -0.942.

As to `CON=C1c2cc(OC)ccc2O[C@H](c2cccc(OC)c2)[C@H]1O`, the composite z-score is 0.386 in assay [1]; -0.0086 in assay [2]; -0.365 in [3]; 0.934 in assay [5]; 0.498 in assay [6]; 0.52 in [7]. Moreover, the composite z-score in [8] was 0.81; in [9], 0.636; in [10], 0.593; in assay [11], 0.365; in [13], 0.601; in [14] it was -0.332. The composite z-score was -0.729 in assay [15]; -0.0165 in assay [16]; 0.172 in [17]; -0.0211 in assay [18]; 0.646 in assay [19]; -0.0531 in assay [20]. The z-score in [4] was -0.268 (inactive); in assay [12], 7.91.

For `CC(C)[C@H](NC(=O)OC(C)(C)C)[C@@H](O)CC(=O)C(C)(C)C`, the composite z-score is 0.447 in assay [1]; -0.268 in assay [2]; -0.428 in [3]; 0.159 in assay [5]; -0.191 in [6]; 0.327 in [7]. The composite z-score in assay [8] is 0.29; in assay [9], 0.513; in assay [10], -0.0828; in assay [11], 0.223; in assay [13] it was -0.1; in assay [14] it was -0.32. The composite z-score was -0.748 in [15]; -0.18 in [16]; -0.24 in assay [17]; 0.237 in assay [18]; 0.161 in [19]; 0.302 in assay [20]. The z-score in assay [4] was -0.275 (inactive); in [12] it was 0.515.

As to `CO[C@@H]1COC(=O)[C@H](COCc2ccccc2)NC(=O)CC=C[C@@H](C)[C@H](OC)COC(=O)[C@@H](C)NC(=O)CC=C[C@H]1C`, the composite z-score in assay [1] is 1.57; in assay [2], -0.556; in assay [3] it was -0.97; in assay [5], 0.0278; in assay [6], -0.314; in assay [7], 0.378. In addition, the composite z-score was 0.754 in assay [8]; 1.16 in assay [9]; 1.84 in [10]; -0.747 in assay [11]; 0.583 in [13]; -1.78 in assay [14]. Also, the composite z-score in [15] was -2.61; in [16] it was -0.18; in assay [17] it was 0.0062; in [18] it was -0.643; in [19], 0.343; in assay [20], -1.31. In addition, the values for the z-score in assay [4] and in assay [12] were 0.0772 (inactive) and -0.536, respectively.
